Screens (PubChem)
An excerpt weighted towards active compounds, which were near 21% of everything screened.
Pf growth 96h: Primary qHTS for delayed death inhibitors of the malarial parasite plastid, 96 hour incubation | P. falciparum luciferase reporter growth, 96 h | Potency, µM (top dose mostly 28.7 µM), hits mostly inhibitors | 6.9% of 320,000 active | AID 504834, 2011
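P. falciparum expressing integrated firefly luciferase grown in erythrocytes (2% hematocrit, 0.05% parasitemia final) with compounds for 96 hours at 37 C, 5% CO2. Growth inhibition read as loss of luminescence after adding luciferase detection reagent.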
Shiga toxin inh: A qHTS for Small Molecule Inhibitors of Shiga Toxin; Vero cells, Shiga toxin protein synthesis inhibition reporter; inhibition, % at 38.7 µM; 9.2% of 290,000 active; in the data active means inhibition mostly above about 28%, no sharp cut-off; inactive means mostly below about 43%
Pf growth 48h: Primary qHTS for delayed death inhibitors of the malarial parasite plastid, 48 hour incubation. P. falciparum luciferase growth in erythrocytes, 48 h. Potency, µM (doses to about 28.7 µM), actives largely listed as inhibitors. 5.9% of 310,000 active. AID 504832, 2011
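First compound was added to culture medium, then infected red cells at 0.1% parasitemia and 2% hematocrit (final). After incubation at 37 C under 5% CO2, luciferase detection reagent was dispensed and light output recorded.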
CHX counter: Cycloheximide Counterscreen for Small Molecule Inhibitors of Shiga Toxin; cell reporter, cycloheximide protein synthesis inhibition counterscreen; max response, %; 12% of 300,000 active; AID 2314, 2010; in the data active means max response mostly above about 13%, no sharp cut-off; inactive means mostly below about 14%; further: read at 38.3 µM for the half of the compounds with a filed dose
NS1 inh: qHTS Assay for Inhibitors of Influenza NS1 Protein Function | Potency, µM (top dose mostly 46.1 µM) | 0.4% of 270,000 active; calls by dose curve; further: actives are rising curves; nearly all actives have a fitted effect of over 50% in size
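S. cerevisiae expressing influenza A NS1, grown in glucose, washed, then diluted 1:100 into pH 6.0 -URA galactose medium with 23 nl compound. Growth recovery read as OD600; NS1-free strain serves as control.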
A number is an active result; - = inactive; ? = inconclusive; . = no result shown; [ ] = another dose, or the depositor's remark. Unless noted, the call rests on the fitted dose curve; in most records, active means well fitted inhibition curve with a large enough effect; inconclusive means small, poorly fitted or top-dose-only effect, or another doubt; inactive means no such curve, though single readings can be large or run the other way.

SMILES	Pf growth 96h	Shiga toxin inh	Pf growth 48h	CHX counter	NS1 inh
O=C(O)CCc1c(C(=O)O)[nH]c2ccccc12	-	-	-	-	-
CC(C)NC(=O)CSc1nc2ccccc2n1CC(=O)N(C(C)C)C(C)C	4.1µM	46	-	20	.
COCC(=O)N1CCC(Oc2ccc(C(=O)NC3Cc4ccccc4C3)cc2)CC1	10µM	55	-	27	-
COc1cc(/C=N/O)cc(Br)c1OC	-	-	-	-	-
CCCCN1CCCC[C@H]1C(=O)Nc1c(C)cccc1C	-	-	-	-	.
O=C(O)CCc1ccc(-c2cccs2)n1NC(=O)c1ccc(Cl)cc1	-	-	-	-	?
CCOC(=O)CN1C(=O)S/C(=C\c2ccc(-c3ccc(C(=O)O)c(Cl)c3)o2)C1=O	-	-	?	-	-
CC(NC(=O)C12CC3CC(CC(O)(C3)C1)C2)c1ccc(Cl)cc1Cl (centres undefined)	-	-	-	-	-
O=c1c2c3c(sc2nc2n1CCCCC2)CCCC3	.	97	-	31	-
Cc1cccnc1NC(=S)Nc1ccc(F)cc1F	?	77	-	35	-
COc1ccc(NC(=O)Nc2cccc(NC(C)=O)c2)c(OC)c1	12µM	-	-	-	-
COc1ccc(NC(=O)CNC(=O)c2nn(-c3ccc(OC)c(Cl)c3)c(=O)c3ccccc23)c(OC)c1	-	-	9.3µM	-	-
COc1ccccc1-c1noc(-c2ccccc2C(=O)NCc2ccco2)n1	-	-	-	14.0	-
Oc1c(C=C2N=c3ccccc3=N2)sc(=S)n1-c1ccc(F)cc1	?	-	-	-	-
Cc1ccc(C(=O)NNC(=O)COC(=O)COc2ccccc2C#N)cc1	-	.	-	.	.
CC(=O)/C=C/c1ccc(C)o1	?	-	-	-	.
COc1ccc(Oc2ccc(N/C=C3/CCCC3=O)cc2)cc1	-	-	?	-	-
O=C1CCC/C1=C/Nc1cccc(F)c1	-	52.8	-	16.3	-
O=C(Nc1ccc(F)cc1)c1ccc(S(=O)(=O)NCC2CCCO2)cc1 (centres undefined)	-	-	?	-	-
O=c1oc2c(CN3CCCCCC3)c(O)ccc2cc1-c1nc2ccccc2[nH]1	-	-	2.3µM	-	-
Cc1cc(C)cc(OCc2nnc(N)s2)c1	-	-	-	-	-
Cc1cc2oc(=O)cc(CN(C)Cc3ccccc3)c2cc1C(C)C	?	-	13µM	-	-
O=C(N/N=C/c1c(Cl)cccc1Cl)c1ccccc1F	?	46	-	26	-
CCC(CC)C(=O)Nc1cc(C(=O)NCCc2ccccc2)ccc1Cl	-	-	-	32.8	-
COc1ccc(C(CNC(=O)c2cccc(S(=O)(=O)Nc3ccc(C)cc3)c2)N2CCCCC2)cc1 (centres undefined)	9.3µM	.	8.3µM	.	.
SMILES	Pf growth 96h	Shiga toxin inh	Pf growth 48h	CHX counter	NS1 inh
CC(C)(C)n1nnnc1C(c1cccnc1)N1CCN(c2cccc(C(F)(F)F)c2)CC1 (centres undefined)	-	-	3.7µM	-	-
O=C(Nc1ccc2c(c1)OCO2)C1CCN(c2ccc(S(=O)(=O)N3CCOCC3)cc2)CC1	?	-	?	-	-
Cc1sc2ncnc(SCC(=O)NC(=O)NCc3ccco3)c2c1C	-	-	-	-	-
O=C(O)c1sc2cccc(Cl)c2c1Cl	1.31µM	-	?	15.8	-
CCC(=O)Nc1nnc(SCC(=O)NCCc2ccc(OC)c(OC)c2)s1	?	-	-	-	-
Cc1ccccc1-c1nc(CS(=O)(=O)CC(=O)NCc2ccco2)c(C)o1	?	-	-	-	-
O=C(Nc1cccc(F)c1)C1CCCN(S(=O)(=O)c2cccc3cccnc23)C1 (centres undefined)	?	-	9.28µM	-	-
Cc1ccc(C(=O)C(C)Sc2nnc(N)s2)cc1 (centres undefined)	-	-	-	15.3	.
COc1ccccc1CC(=O)Nc1nc(-c2ccc(F)c(F)c2)cs1	?	44	?	26	-
CC(C)OC(=O)Cn1nnc(-c2ccccc2)n1	?	-	.	-	-
CN(C)c1oc(-c2ccccc2)nc1C#N	?	-	-	-	-
O=C(Nc1ccccc1)c1ccc(-n2cnnn2)cc1	-	23	-	15	-
CC(=O)c1ccc(-c2cccc(-c3cc(=O)oc4ccc(C(C)(C)C)cc34)c2)cc1	.	-	.	-	.
CCN(CC)c1ccc2cc(C=O)c(=O)oc2c1	-	-	-	24	-
CC(=O)N(\C=C/C=C/C=C1\Sc2ccccc2C1=O)c1ccccc1	-	114.9	?	59.2	.
CC1=C(C(=O)OCC(C)C)C(c2ccsc2)C2=C(CCCC2=O)N1 (centres undefined)	8.3µM	-	13µM	-	-
O=C(c1cc(=O)c2ccccc2o1)N1CCCc2ccccc21	?	-	-	-	-
CC(C)CNS(=O)(=O)c1ccc(CCC(=O)N2CCC(C(N)=O)CC2)cc1	-[5.75 µM]	-	?	-	-
COC(=O)C1=CN(Cc2ccccc2)C=C(C(=O)OC)C1c1ccc(OC)c(OC)c1	-	-	?	-	-
C[C@@H]1CN(C(=O)c2nc3ccc(Cl)cn3c2CNCC[C@@H]2C[C@@H]3C=C[C@H]2C3)C[C@H](C)O1	?	-	8.28µM	-	-
C=CCn1c(SCC(=O)NCc2ccco2)nc2sc3c(c2c1=O)CCCC3	?	-	.	-	-
c1cc2c(c(NC3=NCCN3)c1)CCCC2	11µM	.	?	.	-
CC(=O)c1sc(NC(=O)c2ccccc2F)nc1C	-	43	-	28	-
Cc1ccc(C(=O)O/N=C(\c2ccccc2)c2ccncc2)cc1	?	-	-	-	.
CCOc1cc2[nH]c(=S)n(CCC(=O)NCc3ccc(OC)cc3)c(=O)c2cc1OCC	-	-	-	-	-
SMILES	Pf growth 96h	Shiga toxin inh	Pf growth 48h	CHX counter	NS1 inh
O=C(COc1ccc(Br)cc1)c1ccc2c(c1)CCCC2	8.3µM	-	-	-	-
O=c1c(F)cn(C2CCCO2)c(=O)n1Cc1ccc(Cl)cc1 (centres undefined)	-	-	-	-	-
Fc1cc(F)c2nc(N3CCCC3)sc2c1	-	150	-	29	.
Fc1ccc(Nc2ncnc3ccccc23)cc1	-	.	-	22	-
COc1ccc(C(CNC(=O)c2cccc(NC(=O)c3cccs3)c2)N2CCCC2)cc1 (centres undefined)	5.9µM	.	12µM	.	.
COc1cccc2cc(C(=O)N3CCN(C/C=C/c4ccccc4)CC3)c(=O)oc12	-	-	?	-	-
COc1ccccc1[N+](=O)[O-]	-	.	-	.	.
Cc1cc(C(=O)COC(=O)c2cc(Cl)ccc2N)c(C)n1Cc1ccco1	-	119	-	91	-
O=C(OCc1nnc(-c2ccccc2)o1)c1ccc(-n2cnnn2)cc1	-	.	-	.	.
CCc1ccccc1NC(=O)c1onc(C)c1Cl	-	-	.	-	-
